Screens from PubChem BioAssay.
KDM5B inhibitor: KDM5B demethylase inhibition; Potency, µM (top dose mostly 57.7 µM), hits mostly inhibitors; 220,000 compounds, 2.6% hits; Q9UGL1; AID 1347165; KDM5B demethylase, FDH-coupled NADH fluorescence (FDH is formaldehyde dehydrogenase); active means well fitted inhibition curve with a large enough effect; further: 0% is about no effect; nearly all actives have a fitted effect of over 70% in size
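Measured: NADH fluorescence change, 30 min, RT. System: KDM5BΔAP 200 nM final, H3K4me3 peptide, α-KG, Fe(II), ascorbate, NAD⁺ plus FDH, pH 7.5 HEPES. Compounds: titrated, 10 min pre-incubation with enzyme.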
The depositor's hits bear a star; i = inactive. The full list was thinned out, with hits kept by preference. Potency means the concentration at half of the fitted maximal effect.

SMILES	KDM5B inhibitor
CCOc1ccc(Oc2ccccc2NC(=O)c2cccc(CN3CCCC3=O)c2)cc1	i
COc1ccc(C2CCCN2Cc2coc(-c3ccc(F)cc3)n2)cc1 (centres undefined)	i
COC(=O)CC(NC(=O)CCc1ccccc1F)c1cccs1 (centres undefined)	i
CCCC(C)(NC(=O)OCc1ccccc1)C(=O)O (centres undefined)	i
Cc1nc(CCNC(=O)c2ccccn2)cs1	i
CCCc1nn(-c2ccccc2C)c(OC(C)=O)c1-c1ccc(NC(C)=O)cc1	i
Cc1cccc(CC(=O)N2CCc3c(nc4cc[nH]n4c3=O)C2)c1	32µM*
Cc1cc(C)c(CNC(=O)c2nc(-c3cccc(O)c3)cc3c2ccn3C)c(=O)[nH]1	35µM*
CCc1ccc(OCC(=O)Nc2cccc3ccc(C)nc23)cc1	i
Cc1cc(CNC(=O)c2cc(-c3ccco3)nc3c(Cl)cccc23)no1	28µM*
Cc1oc2cc(OCC(=O)Nc3nccs3)ccc2c(=O)c1-c1ccc(Cl)cc1	i
Cc1ccccc1CSc1nnc(-c2c[nH]c3ccccc23)o1	i
COc1ccccc1N1CCCc2ncc(C(=O)Nc3cccnc3)cc21	i
CC(C)C(NC(=O)C(c1ccccc1)C1CCCC1)c1ccccc1 (centres undefined)	i
Cc1noc(C)c1-c1cc2cc(C(C)C)oc2c(NCCN(C)C)n1	i
O=C(Nc1ccc(Cl)cc1C(F)(F)F)c1ccc(Cl)c(Cl)c1	i
COc1ccc(NC(=O)CCc2nc3c(C)nn(-c4ccc(C)cc4)c3n(C)c2=O)cc1	i
O=C1CC2(CCN(Cc3ccsc3)CC2)Oc2ccccc21	35µM*
Cc1cccc2c(=O)c(-c3ccccc3)c(NC(=O)C(C)C)oc12	i
CN1CCN(c2cc(=O)c3ccnc(NCc4ccccc4)c3o2)CC1	40µM*
COCCNC(=O)C(C)N1C(=O)COc2ccc(C(=O)COc3ccc(C)c(C)c3)cc21 (centres undefined)	i
CN(c1ccccc1)c1nc2c(c(=O)n(C)c(=O)n2C)n1CC(=O)O	i
C=CCNc1nc(C(=O)OCC(=O)N(C)CC(=O)Nc2ccc(F)cc2)cs1	i
CC(C)SCC(=O)Nc1cc(C(C)(C)C)ccc1O	i
Cc1nn(C)c(=O)c(-c2nc(-c3ccc(N(C)S(C)(=O)=O)cc3)cs2)c1C	i
SMILES	KDM5B inhibitor
COc1cccc(-c2cccc(C(=O)O)c2)c1	i
COc1ccc(S(=O)(=O)N2CCN(Cc3ncc(-c4ccc(F)cc4)o3)CC2)cc1OC	i
O=C(c1ccc(Cl)nc1)N1CCn2c(nn(-c3ccncc3)c2=O)C1	i
CC(C)CNC(=O)c1nc(CC(=O)Nc2cccc3ncccc23)no1	i
O=C(c1cc(C2CC2)nc2ccccc12)N1CCC(C(=O)N2CCCCCC2)CC1	i
Cc1nn(C)c2nc(NCCC(=O)N3CCCC3)sc12	i
Cc1cc(-c2ccnc(-c3nnc(C)n3CCc3ccccc3)c2)ccn1	i
N#Cc1ccc(OCC(=O)c2ccc(C3CCCCC3)cc2)cc1	i
Cc1ccc(S(=O)(=O)N2CCCC(CCC(=O)N3CCOCC3)C2)cc1 (centres undefined)	i
COc1cccc(CC(=O)NC2CCN(c3cc(-c4cccs4)[nH]n3)C2)c1 (centres undefined)	28µM*
O=C(CC(c1cccc([N+](=O)[O-])c1)c1c[nH]c2ccccc12)NCCc1ccccc1 (centres undefined)	i
O=C(C1CC1)N1CCC(Cc2noc(-c3ccccc3)n2)C1 (centres undefined)	i
CCCOC(=O)c1c(-c2ccc(C)cc2)csc1NC(=O)c1ccoc1C	i
COc1ccc(C(=O)N2CCc3nc(-c4ccc(Cl)cc4)nc(-c4ccccc4)c3C2)cc1	i
O=C(NCCCNC(=O)c1ccccc1F)c1cc2ccccc2[nH]1	i
CCN1CCCC1CNC(=O)c1nc(-c2cccc3[nH]ccc23)no1 (centres undefined)	i
C[C@@H](c1ccccc1)N1C(=O)[C@@H]2CN(C(=O)c3ccc(N(C)C)cc3)CCN2C1=O	i
O=C1CC2(CCN(Cc3cccc4ccccc34)CC2)Oc2ccccc21	i
CNC(=O)c1ccc(CNC(=O)NCC2(c3ccccc3)CC2)cc1	i
CC(C)C[C@@H]1N[C@H](C(=O)N2CCC(NC(=O)c3ccccc3)CC2)Cc2c[nH]c3cccc1c23	i
O=C(COC(=O)c1ccc2ccccc2n1)c1ccc2ccccc2c1	i
O=C(c1nnc(CNc2ccccn2)n1-c1cccnc1)N1CCC[C@@H]1C(c1ccccc1)c1ccccc1	13µM*
COc1cccc(CC(=O)NC2CCCN(c3cc(-c4ccc(F)cc4)[nH]n3)C2)c1 (centres undefined)	i
CCCS(=O)(=O)N1CCCC(Cc2noc(-c3cccnc3)n2)C1 (centres undefined)	i
COc1ccc2c(c1)CCCN2C1CNC1	126µM*
SMILES	KDM5B inhibitor
O=C1NCc2ccccc2CC12CCCCN2Cc1ccsc1 (centres undefined)	i
c1ccc2sc([C@H]3CCN(CC4CCCCC4)C3)nc2c1	i
O=C(NCc1nnc2n1CCC2)Nc1ccccc1	i
CCNc1ncc(C(=O)N2CCCC(Nc3ccc(OC)cc3)C2)cn1 (centres undefined)	i
CN1CC(=O)N(c2ccccc2)Cc2c1ncnc2N1CCc2ccccc2C1	25µM*
Cn1cccc1C(=O)N1CCC2(CC1)CN(Cc1ccccc1)CC2CO (centres undefined)	i
COc1ccc(-c2cc(C(=O)NC3CC3)c3c(C4CCNC4)nn(C)c3n2)cc1 (centres undefined)	79µM*
O=C(NCCCn1ccnc1)c1ccc(-c2ncc3cnc(-c4ccccc4)cn23)cc1	32µM*
O=C(c1cccs1)N1CCN(Cc2ccc(=O)n(CC3CC3)c2)CC1	i
COc1cncc(-c2nc(-c3c(C)noc3C)cc3c2cc(C)n3CCN(C)C)c1	40µM*
O=C(CS(=O)(=O)Cc1coc(-c2ccccc2)n1)N1CCCC1	i
COc1cccc(/C=C2/C(=O)c3ccccc3OC2c2ccccc2)c1 (centres undefined)	i
Cc1noc(C)c1-c1cnc(Nc2ccc(Cl)cn2)c2c1CCO2	28µM*
Cc1cc(=O)oc2cc(NC(=O)COc3ccccc3)ccc12	i
CCOC(=O)CSc1ncn(-c2nc(NC)nc(N3CCCCC3)n2)n1	i
COCCOCC(=O)N1CCC(N2CC3CC(C2)[C@H]2CCCC(=O)N2C3)CC1 (some centres undefined)	i
CCOc1cccc(-c2noc(-c3nnn4c3COC(c3ccc(Cl)cc3)C4)n2)c1 (centres undefined)	22µM*
CCc1noc(-c2cccn3c(CNC(=O)c4c(F)cccc4Cl)nnc23)n1	28µM*
CC1(C)CC(NC(=O)C2CCN(S(=O)(=O)c3ccc(C(C)(C)C)cc3)CC2)CC(C)(C)N1	i
O=C(O)Cn1c(=O)c2c3c(sc2n(Cc2ccc(F)cc2)c1=O)CCC3	i
COc1cccc(-c2cc(-c3c(C)noc3C)cc3c2C(=O)N(C)C3)c1OC	i
O=C(C[C@H]1NC(=O)c2ccccc2NC1=O)Nc1nc(-c2ccc3c(c2)OCO3)cs1	i
Cc1oc(-c2ccccc2Cl)nc1CSc1nc2ccncc2[nH]1	i
O=C(NC1CCCCC1)N1CCCC1c1noc(COc2ccc(F)cc2)n1 (centres undefined)	i
